According to PubChem BioAssay (EPA / NIEHS):
Calls of active or inactive are those of the source. How the source made its calls: active means hit-call score of the fitted dose curve at least 0.9, where 1 is the maximum; inactive means score below 0.9.

Key:
[1] = read-out: Human Leukocyte Antigen - DR isotype (HLADR), HLA-DRA (gene 3122); assay: BSK_BE3C_HLADR: BioMAP Diversity Plus: BE3C Assay for Human Leukocyte Antigen - DR isotype (HLADR) Biomarker Activity (AID 2283032); conditions: primary human bronchial epithelial cells; actives raise or lower the signal
Method in brief: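 Human primary bronchial epithelial cells (BE3C system) exposed to compound for 24 hours; cell-surface HLA-DR measured by ELISA, fitted bidirectionally relative to DMSO. Total protein by SRB in parallel cultures tracked cytotoxicity.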

[2] = read-out: Vascular cell adhesion molecule 1 (VCAM1), VCAM1 (gene 7412); assay: BSK_4H_VCAM1: BioMAP Diversity Plus: 4H Assay for Vascular cell adhesion molecule 1 (VCAM1) Biomarker Activity (AID 2283033); conditions: primary human endothelial cells (HUVEC); actives raise or lower the signal
Method in brief: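 Primary human umbilical vein endothelial cells, 4H stimulation system, treated for 24 h; cell-surface VCAM-1 quantified by ELISA. Bidirectional fitting against DMSO; cytotoxicity tracked by SRB total-protein staining in parallel cultures.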

[3] = read-out: Interferon-gamma inducible Protein 10 (IP10), CXCL10 (gene 3627); assay: BSK_BE3C_IP10: BioMAP Diversity Plus: BE3C Assay for Interferon-gamma inducible Protein 10 (IP10) Biomarker Activity (AID 2283034); conditions: primary human bronchial epithelial cells; actives raise or lower the signal
Method in brief: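 Primary human bronchial epithelial cells, with IP-10 measured by ELISA 24 hours after chemical dosing. Bidirectional fit against DMSO; cytotoxicity checked by SRB total protein staining in parallel cultures.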

[4] = read-out: Monokine induced gamma interferon (MIG), CXCL9 (gene 4283); assay: BSK_BE3C_MIG: BioMAP Diversity Plus: BE3C Assay for Monokine induced gamma interferon (MIG) Biomarker Activity (AID 2283035); conditions: primary human bronchial epithelial cells; actives raise or lower the signal
Method in brief: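 ELISA read-out of MIG in human lung bronchial epithelial primary cultures, 24 h post-dosing. Bidirectional curve fit vs DMSO baseline.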

[5] = read-out: Transforming growth factor beta 1 (TGFb1), TGFB1 (gene 7040); assay: BSK_BE3C_TGFb1: BioMAP Diversity Plus: BE3C Assay for Transforming growth factor beta 1 (TGFb1) Biomarker Activity (AID 2283036); conditions: primary human bronchial epithelial cells; actives raise or lower the signal
Method in brief: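 Primary human bronchial epithelial cells dosed with chemical; TGF-b1 measured by ELISA 24 h after dosing. Bidirectional curve fitting against DMSO negative control; SRB total-protein staining in parallel cultures gauged cytotoxicity.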

[6] = read-out: Plasminogen activator inhibitor-1 (PAI1), SERPINE1 (gene 5054); assay: BSK_BE3C_PAI1: BioMAP Diversity Plus: BE3C Assay for Plasminogen activator inhibitor-1 (PAI1) Biomarker Activity (AID 2283037); conditions: primary human bronchial epithelial cells; actives raise or lower the signal
Method in brief: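 Primary human bronchial epithelial cells (BE3C system) exposed 24 h; PAI-1 quantified by ELISA. Parallel sulforhodamine B staining of total protein flags cytotoxicity. Bidirectional fit versus DMSO.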

[7] = read-out: urokinase plasminogen activator (uPA), PLAU (gene 5328); assay: BSK_BE3C_uPA: BioMAP Diversity Plus: BE3C Assay for urokinase plasminogen activator (uPA) Biomarker Activity (AID 2283038); conditions: primary human bronchial epithelial cells; actives raise or lower the signal
Method in brief: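 ELISA read-out of uPA in human lung primary bronchial epithelial cultures, 24 h post-dosing. Gain or loss of signal fitted bidirectionally relative to DMSO baseline; cytotoxicity checked in parallel cultures via SRB total protein stain.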

[8] = read-out: Urokinase-type plasminogen activator receptor (uPAR), PLAUR (gene 5329); assay: BSK_BE3C_uPAR: BioMAP Diversity Plus: BE3C Assay for Urokinase-type plasminogen activator receptor (uPAR) Biomarker Activity (AID 2283039); conditions: primary human bronchial epithelial cells; actives raise or lower the signal
Method in brief: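 Primary human bronchial epithelial cells dosed for 24 h; uPAR quantified by ELISA with bidirectional fitting against DMSO. Overt cytotoxicity assessed in parallel cultures by SRB total-protein staining (0.1% SRB, 560 nm).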

[9] = read-out: Interleukin-6 (IL6), IL6 (gene 3569); assay: BSK_CASM3C_IL6: BioMAP Diversity Plus: CASM3C Assay for Interleukin-6 (IL6) Biomarker Activity for (AID 2283040); conditions: primary human coronary artery smooth muscle cells; actives raise or lower the signal
[10] = read-out: Tissue plasminogen activator (tPA), PLAT (gene 5327); assay: BSK_BE3C_tPA: BioMAP Diversity Plus: BE3C Assay for Tissue plasminogen activator (tPA) Biomarker Activity (AID 2283041); conditions: primary human bronchial epithelial cells; actives raise or lower the signal
Method in brief: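 Primary human bronchial epithelial cells in the BE3C system, exposed to compound for 24 h. tPA was quantified by ELISA; DMSO served as baseline, with gain or loss of signal fitted. Cytotoxicity checked in parallel cultures by SRB total-protein staining.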

[11] = read-out: Interleukin-8 (IL8), CXCL8 (gene 3576); assay: BSK_CASM3C_IL8: BioMAP Diversity Plus: CASM3C Assay for Interleukin-8 (IL8) Biomarker Activity (AID 2283042); conditions: primary human coronary artery smooth muscle cells; actives raise or lower the signal;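 further: IL-8 protein level quantified by ELISA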
[12] = read-out: Human Leukocyte Antigen - DR isotype (HLADR), HLA-DRA (gene 3122); assay: BSK_CASM3C_HLADR: BioMAP Diversity Plus: CASM3C Assay for Human Leukocyte Antigen - DR isotype (HLADR) Biomarker Activity (AID 2283043); conditions: primary human coronary artery smooth muscle cells; actives raise or lower the signal;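 further: cell-surface HLA-DR protein level quantified by ELISA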
[13] = read-out: Macrophage colony-stimulating factor (MCSF), CSF1 (gene 1435); assay: BSK_CASM3C_MCSF: BioMAP Diversity Plus: CASM3C Assay for Macrophage colony-stimulating factor (MCSF) Biomarker Activity (AID 2283044); conditions: primary human coronary artery smooth muscle cells; actives raise or lower the signal;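 further: M-CSF protein amount quantified by ELISA after 24 h exposure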
[14] = read-out: Low-density lipoprotein receptor (LDLR), LDLR (gene 3949); assay: BSK_CASM3C_LDLR: BioMAP Diversity Plus: CASM3C Assay for Low-density lipoprotein receptor (LDLR) Biomarker Activity (AID 2283045); conditions: primary human coronary artery smooth muscle cells; actives raise or lower the signal;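 further: LDLR protein level on the cell surface quantified by ELISA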
[15] = read-out: Monocyte Chemoattractant Protein-1 (MCP1), CCL2 (gene 6347); assay: BSK_CASM3C_MCP1: BioMAP Diversity Plus: CASM3C Assay for Monocyte Chemoattractant Protein-1 (MCP1) Biomarker Activity (AID 2283046); conditions: primary human coronary artery smooth muscle cells; actives raise or lower the signal;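 further: MCP-1 level quantified by ELISA 24 h after dosing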
[16] = BSK_CASM3C_Proliferation: Cell Proliferation Assessment in the BioMAP Diversity Plus: CASM3C Assay (AID 2283047); conditions: primary human coronary artery smooth muscle cells;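 further: sulforhodamine B total protein stain as relative cell number at 560 nm; sub-confluent cells exposed 48 h before staining; fitted both ways against DMSO so gain or loss of cell number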
[17] = read-out: Monokine induced gamma interferon (MIG), CXCL9 (gene 4283); assay: BSK_CASM3C_MIG: BioMAP Diversity Plus: CASM3C Assay for Monokine induced gamma interferon (MIG) Biomarker Activity (AID 2283048); conditions: primary human coronary artery smooth muscle cells; actives raise or lower the signal;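 further: MIG protein level measured by ELISA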
[18] = read-out: serum amyloid A (SAA), SAA1 (gene 6288); assay: BSK_CASM3C_SAA: BioMAP Diversity Plus: CASM3C Assay for serum amyloid A (SAA) Biomarker Activity (AID 2283049); conditions: primary human coronary artery smooth muscle cells; actives raise or lower the signal;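 further: SAA protein level quantified by ELISA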
[19] = BSK_CASM3C_SRB: Viability Assessment in the BioMAP Diversity Plus: CASM3C Assay (AID 2283050); conditions: primary human coronary artery smooth muscle cells
[20] = read-out: Thrombomodulin, THBD (gene 7056); assay: BSK_CASM3C_Thrombomodulin: BioMAP Diversity Plus: CASM3C Assay for Thrombomodulin Biomarker Activity (AID 2283051); conditions: primary human coronary artery smooth muscle cells; actives raise or lower the signal;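 further: thrombomodulin protein level measured by ELISA 24 h after dosing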

Measured: AC50

COCC(C)O (stereo not given)
inactive: all assays above

Oc1cc2ccccc2c2ccccc12
inactive: [20]
active: [1] 13.8 µM | [2] 8.16 µM | [3] 13 µM | [4] 28.8 µM | [5] 13.9 µM | [6] 24.9 µM | [7] 13.9 µM | [8] 27.6 µM | [9] 8.56 µM | [10] 14.7 µM | [11] 10.6 µM | [12] 7.47 µM | [13] 8.24 µM | [14] 10.1 µM | [15] 11.4 µM | [16] 10.5 µM | [17] 11.9 µM | [18] 11.3 µM | [19] 11.2 µM

Nc1cccc2c(N)cccc12
inactive: all assays above

COCC(C)OCC(C)O (stereo not given)
inactive: all assays above

CCCCCCCCC(=O)O
inactive: all assays above

CC[C@H](C)[C@@H](C(=O)O)n1sc2ccccc2c1=O
inactive: all assays above

CCCOC(=O)c1ccc(O)cc1
inactive: all assays above

CCCCCCCCCCCCN1CCCC1=O
active: [1] 26.2 µM | [2] 34.2 µM | [3] 30.6 µM | [4] 35.2 µM | [5] 20 µM | [6] 31.8 µM | [7] 35.1 µM | [8] 32.4 µM | [10] 15.4 µM | [16] 32.7 µM | [19] 27.4 µM | [20] 27.9 µM
inactive: [9] | [11] | [12] | [13] | [14] | [15] | [17] | [18]

N#C[C@@H]1CC(F)(F)CN1C(=O)CNC1CC2CCC(C1)N2c1ncccn1 (stereo not given in full)
inactive: all assays above

Cc1cc(C)c(O)c(C)c1
inactive: all assays above

CC(O)CO (stereo not given)
inactive: all assays above
